Compounds with a hit are over-represented: about 2.6% of the library has one in this group of screens.
TROY signal inh – inhibitors of TROY-dependent NF-kB signaling | inhibition, % at 10 µM | 360,000 tested, 0.98% active | Q293 LMP1-TROYcd NF-kB luciferase reporter, 4 h;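 active = compounds whose plate-normalised and pattern-corrected inhibition of the luciferase reporter signal at the single screening dose is 50% or more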
EWS-Fli block – EWS/Fli transcriptional activity inhibition. AID 651661. 350,000 tested, 0.67% active. inhibition, % at 12.6 µM. A673 NR0B1-luciferase reporter, viability-normalised;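 active = mean inhibition of at least 50% after viability correction, with every replicate also passing that limit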;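 also: firefly luciferase signal divided by Alamar Blue viability fluorescence both relative to DMSO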
CF NFkB block – inhibitors of cystic fibrosis induced NF-kB. KKLEB NF-kB-GFP reporter, PAF-induced, GFP fluorescence overnight. inhibition, % at 5 µM. 360,000 tested, 0.86% active. AID 588850;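 active = at least 50% inhibition at 5 µM, scaled per plate between neutral and stimulator controls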;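 also: PAF is a Pseudomonas aeruginosa culture filtrate used as stimulus; plate controls were PAF-stimulated DMSO wells for no effect and unstimulated DMSO wells for full effect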
KKLEB tox – reduces viability of KKLEB cystic fibrosis airway cells; KKLEB CF airway cells viability, ATPlite luminescence, overnight; active compounds read low; cells stimulated with P. aeruginosa culture filtrate; activity change (cytotoxicity), % at 5 µM; 360,000 tested, 0.36% active;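 active = corrected activity change at or below -50% at 5 µM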
LGR2 antag – inhibitors of bursicon-induced Drosophila LGR2 receptor cAMP signaling. inhibition, % at 9.99 µM. AID 720647. HEK293 LGR2, CRE-luciferase, bursicon-stimulated, 4 h. 380,000 tested, 0.35% active;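 active = drop in luminescence signal, shown as inhibition above about 50% in the replicate tests, limit read from the data, passing the limit was not always enough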;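 also: agonist challenge used bursicon conditioned medium at about half maximal strength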
TWEAK Fn14 block – blocks TWEAK-Fn14 interaction in a reporter cell assay; inhibition, % at 10 µM; 360,000 tested, 2% active; TWEAK-stimulated Fn14 reporter cells, luciferase luminescence, 8 h; in the data active = inhibition above about 50%
The depositor's hits bear a star; nt = no result given; ! = not confirmed by another sample.

SMILES	TROY signal inh	EWS-Fli block	CF NFkB block	KKLEB tox	LGR2 antag	TWEAK Fn14 block
Cc1cc(/C=C2\SC(=O)N(C)C2=O)c(C)n1-c1ccc(S(N)(=O)=O)cc1	-14	-15	1	-11	-7	-9
CCCN1C[C@@H](C)[C@@H](OC)CN(C)C(=O)c2ccc(NC(=O)Nc3cccc(F)c3)cc2OC[C@H]1C	nt	4	nt	nt	4	nt
O=C1C=C(Nc2cccc3cccnc23)c2ccccc2C1=O	3	8	-6	2	-10	28
Cc1ccc(Cn2ncc3c(N4CCN(c5ccc(C)cc5)CC4)ncnc32)cc1	31	nt	4	8	nt	61*
CC(C)(C)Nc1ncnc2sc(-c3ccccc3)cc12	50	-6	3	-10	0	71*
O=C(Nc1cc(C(F)(F)F)ccc1N1CCOCC1)c1ccccc1F	nt	nt	38	-12	nt	62*
CN(C)CC(=O)N1C[C@@H]2N[C@H](C1)C2c1ccc(/C=C/c2ccccc2)cc1 (stereo not given in full)	nt	14	nt	nt	-20	nt
CC(C)N(C(=O)[C@H]1C[C@H](CC(=O)NCC23CC4CC(CC(C4)C2)C3)C(=O)N2CCc3c([nH]c4ccc(Cl)cc34)[C@]12C)C(C)C	40	3	39	-3	13	54*
O=C1CNC[C@@H]2[C@H](c3ccc(C4=CCCC4)cc3)[C@@H](CO)N12	nt	-5	nt	nt	-10	nt
C=CCn1c(C)cc(C(=O)COC(=O)CNC(=O)c2ccccc2)c1C	85*	5	6	-3	47	89*
COc1ccc(C(c2c(NC(=O)c3ccco3)sc(C)c2C)N2CCOCC2)cc1OC (stereo not given)	-30	-13	-29	7	-19	7
O=C(N(c1ccccc1)c1ccccc1)N(c1ccccc1)c1ccccc1	-3	-5	2	13	nt	2
C[C@H](CO)N1C[C@H](C)[C@H](CN(C)Cc2ccncc2)Oc2ccc(NC(=O)Nc3cccc4ccccc34)cc2C1=O	nt	nt	nt	nt	-1	nt
CN(c1ccccc1)S(=O)(=O)c1cccc(C(=O)NCCc2ccc(O)c(O)c2)c1	56*	37	21	-4	nt	39
CCOC(=O)c1[nH]c2c(c1C)C(=O)CC(c1ccc(F)cc1)C2 (stereo not given)	16	63*	42	-21	-18	-21
COCCNC(=O)C[C@@H]1C[C@H]2c3cc(NC(=O)NC4CCCC4)ccc3O[C@H]2[C@H](CO)O1	nt	3	nt	nt	-8	nt
O=C1C=CC(=C(c2ccc(O)cc2)c2ccc(O)cc2)C=C1	50	18	32	5	58*!	36
CCOC(=O)c1cccc(NC(=O)c2ccc3c(c2)OCO3)c1	-32	71*	-6	3	-61	-31
CCOC(=O)C(C(=O)OCC)C(Nc1cccc(Br)c1)c1ccccc1 (stereo not given)	18	nt	28	-4	nt	71*
CCOc1ccc(N/C=C/C(=O)c2ccccc2)c([N+](=O)[O-])c1	49	60*	-40	-58*	91*	86*
COc1ccc(NC(=O)N2C[C@@H](O)COC[C@H]3O[C@H](CC(=O)NCc4ccccc4OC)CC[C@@H]32)cc1	nt	-8	nt	nt	-2	nt
O=C(Nc1ccc2oc(-c3cccnc3)nc2c1)c1ccc([N+](=O)[O-])o1	3	48	89*	-58*	2	21
O=C(c1ccccc1)c1ccc(OCCCN2CCCC2)cc1	-16	11	-3	7	-19	0
COc1ccc(OC)c(S(=O)(=O)Nc2ccc3c(c2)OCCO3)c1	76*	16	2	-8	11	84*
Cc1csc(NC(=O)CN2C(=O)C3CC=CCC3C2=O)n1 (stereo not given)	nt	nt	1	0	nt	73*
SMILES	TROY signal inh	EWS-Fli block	CF NFkB block	KKLEB tox	LGR2 antag	TWEAK Fn14 block
CCn1c2ccccc2c2cc(CNCc3ccc(OC)cc3OC)ccc21	38	38	34	-29	102*	26
Cc1ccc(S(=O)(=O)N(C)C[C@@H]2OCCCC[C@H](C)Oc3ccc(NC(=O)CCC(F)(F)F)cc3C(=O)N([C@@H](C)CO)C[C@@H]2C)cc1	nt	12	nt	nt	-7	nt
CC(C)Oc1ccc(C(=O)Nc2nnc(SCC(=O)N3CCOCC3)s2)cc1	-8	60*	12	-74*	74*	50*
CCCNC(=O)[C@H]1[C@H](CO)[C@H]2Cn3c(ccc(-c4ccccc4F)c3=O)[C@@H]1N2C(=O)CC	nt	4	nt	nt	10	nt
COC(=O)c1ccccc1NC(=S)NC(=O)c1cccc2ccccc12	27	nt	4	-6	nt	60*
COc1ccc(-c2cc(CNC(C)=O)on2)cc1	1	nt	-18	12	nt	1
C[C@@H]1CN([C@H](C)CO)C(=O)Cc2cc(NC(=O)Nc3ccc(C(F)(F)F)cc3)ccc2O[C@@H]1CN(C)Cc1ccc(C(F)(F)F)cc1	nt	0	nt	nt	-8	nt
COc1cc(OC)c(S(=O)(=O)N2CCCCC2)cc1S(=O)(=O)N1CCCCC1	nt	nt	-5	8	nt	83*
Cc1ccc(-c2cc(NC(=O)CCl)n(-c3ccccc3)n2)cc1	-56	nt	-48	-14	nt	-17
Cc1cc(N2CCN(c3nc(-c4ccccc4)cs3)CC2)c2ccccc2n1	-28	18	4	4	34	66*
CCN(CC)c1ccc(N=Cc2ccc(N(CC)CC)cc2O)cc1	11	nt	7	-11	nt	19
CC(=O)c1cccc(Nc2nc(N3CCOCC3)nc(N3CCOCC3)n2)c1	-2	-1	5	-3	13	-15
Cc1ccc2c(c1)C1(OCCCO1)C(=O)N2CC(=O)NN	-10	-5	9	-9	-3	94*
O=C1C(=C2SCCCS2)CC/C1=C\c1ccc(F)cc1	86*	nt	-11	-78*	nt	104*
CCCN1C[C@@H](C)[C@H](OC)CN(C)C(=O)c2ccc(NC(=O)C3CCC3)cc2OC[C@@H]1C	nt	-1	nt	nt	-26	nt
CO[C@H]1CN(C)C(=O)c2cc(C#N)ccc2OC[C@H]2O[C@H](CC[C@@H]2OC)CCN(C)C(=O)[C@H]1C	nt	-5	nt	nt	7	nt
COc1ccc(C(CC(=O)N2CCOCC2)C(C)C)cc1 (stereo not given)	0	nt	5	-6	47	80*
O=S(=O)(c1ccc(N=C2NN=C(c3cc(F)ccc3F)CS2)cc1)N1CCOCC1	37	37	-29	-22	-17	81*
Cc1ccc(-c2ccc(C3[C@H]4CNC[C@@H]3N4C(=O)Nc3ccc(F)cc3)cc2)cc1 (stereo not given in full)	nt	62*!	nt	nt	-14	nt
COc1ccc(/C=C/C(=O)O/N=C(\N)c2ccccn2)cc1OC	-12	-93	4	-17	-61	12
Cc1ccccc1-c1cnc2c(c1)C(=O)N([C@H](C)CO)C[C@@H](C)[C@H](CN(C)Cc1cccnc1)O2	nt	-4	nt	nt	2	nt
CC(C)=CCC/C(C)=C/CNC(=O)CC1C[C@H](C(=O)N2CCOCC2)[C@@]2(C)c3[nH]c4ccccc4c3CCN2C1=O (stereo not given in full)	20	-1	-1	4	18	21
c1ccc(Nc2nc(-c3ccccn3)cs2)cc1	35	nt	-10	0	nt	45
